Measured values published in PubChem BioAssay.
Peptide text beside a SMILES is read from it. * marks the point of attachment. Boc = CC(C)(C)OC(=O)*

experiment: MRP1 drug-resistance reversers in H69AR cells – cell-based, doxorubicin co-treatment, pilot screen (AID 601); details: H69AR cells, CellTiter-Glo, 72 h; compound alone cytotoxicity; at 10 µM

| Compound | viability [%] |
| --- | --- |
| Cc1ccc(NC2c3ncccc3C(=O)N2C2CCCCC2)cc1C (stereo not drawn) | 92.7 |
| O=C(O)c1c[nH]c2ccc(S(=O)(=O)N3CCN(c4ccc(F)cc4)CC3)cc2c1=O | 93.7 |
| O=C(O)Cn1cc2c(n1)CCCC2 | 98 |
| O=C1CC(c2ccc(Cl)cc2)n2nc(N3C(=O)c4ccccc4C3=O)nc2N1 (stereo not drawn) | 91.8 |
| CCc1nnc(NC(=O)CSc2nnc(-c3ccc(OC)cc3)n2C)s1 | 104 |
| COc1cccc(NC(=O)Nc2cccs2)c1 | 79.5 |
| Cn1c(=O)c2c(nc(NCCCO)n2CCc2ccccc2)n(C)c1=O | 87.1 |
| CC(=O)c1coc2ccc(OCC(=O)O)cc12 | 98 |
| CCCN(Cc1cc2ccc(C)cc2[nH]c1=O)C(=O)c1cccnc1 | 87.4 |
| CCOP(=O)(c1ccc(N(C)C)cc1)C(O)c1ccccc1OC (stereo not drawn) | 98.7 |
| CCOCCCn1c(=S)[nH]c2cc3c(cc2c1=O)OCO3 | 97.6 |
| COc1ccc(CCNC(=O)C2CCN(Cc3nc(-c4cccc(Cl)c4)oc3C)CC2)cc1OC | 73.4 |
| c1csc(-c2nc3nc4ccccc4nc3n2Cc2ccc3c(c2)OCO3)c1 | 78 |
| CC(C)CC(NC(=O)OC(C)(C)C)C(=O)NC(C(=O)NC(C)C(N)=O)C(C)C (stereo not drawn) (Boc-Leu-Val-Ala-NH2; configuration not given here) | 112 |
| COc1ccc(-c2ccc(Nc3ccc(S(=O)(=O)N4CCCC4)cc3)nn2)cc1OC | 53.6 |
| CC1(C(=O)CSc2nc3ccccc3s2)CCC(=O)O1 (stereo not drawn) | 90.1 |
| Cc1cc(NC(=O)CN2CCC(O)(c3cccc(F)c3)CC2)no1 | 109 |
| COC(=O)c1[nH]c2ccccc2c1NC(=O)CN1CCC(C(N)=O)(N2CCCCC2)CC1 | 93.2 |
